Measured values from PubChem BioAssay (Tox21).
Records with an inconclusive call do not appear. Activity calls are given as the source filed them. Calls come from the whole dose curve; as a rule, active = well fitted curve in the direction sought with a large enough effect in the repeat runs; inconclusive = weak or mixed curves; inactive = no such curve, though single readings can be large; an effect the other way counts as inactive or inconclusive.

Tests used:
[1] = A CellTox Green Cytotoxicity Assay to monitor cytotoxicity in HepG2 cells - 16 hour (AID 1224876); note: nearly all actives have a fitted effect of over 45% in size; note: potency is the fitted concentration of half-maximal effect
Outline: (§1)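 HepG2 cells were seeded together with the CellTox Green dye at 600 cells/well, left 5 h at 37 C/5% CO2, then given compounds in DMSO. Fluorescence from dye bound to dead-cell DNA was read repeatedly over 40 h of treatment at 37 C.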

[2] = qHTS RealTime-Glo MT Cell Viability Assay in HepG2 cells - 32 hour (AID 1224877); note: nearly all actives have a fitted effect of over 55% in size; note: potency is the fitted concentration of half-maximal effect
Outline: (§2)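 Cells + NanoLuc/prosubstrate dispensed (600 cells/well) → 5 h at 37 C/5% CO2 → compounds in DMSO transferred → 40 h incubation at 37 C, luminescence read at 0, 8, 16, 24, 32, 40 h.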

[3] = A CellTox Green Cytotoxicity Assay to monitor cytotoxicity in HepG2 cells - 24 hour (AID 1224878); note: nearly all actives have a fitted effect of over 45% in size; note: potency is the fitted concentration of half-maximal effect
Outline: as §1

[4] = A CellTox Green Cytotoxicity Assay to monitor cytotoxicity in HepG2 cells - 40 hour (AID 1224879); note: nearly all actives have a fitted effect of over 40% in size; note: potency is the fitted concentration of half-maximal effect
Outline: as §1

[5] = qHTS RealTime-Glo MT Cell Viability Assay in HEK293 cells - 0 hour (AID 1224880); note: nearly all actives have a fitted effect of over 45% in size; note: potency is the fitted concentration of half-maximal effect; for activity change, negative = cytotoxicity: top concentration of the series differs between compounds
Outline: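 HEK293 cells mixed with RealTime-Glo reagents (NanoLuc plus cell-permeant prosubstrate) at 600 cells/well, preincubated 5 h at 37 C/5% CO2, then given 23 nL compound in DMSO. Nonlytic luminescence from viable cells was read at 0, 8, 16, 24, 32 and 40 h.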

[6] = A CellTox Green Cytotoxicity Assay to monitor cytotoxicity in HEK293 cells - 32 hour (AID 1224881); note: nearly all actives have a fitted effect of over 40% in size; note: potency is the fitted concentration of half-maximal effect
Outline: (§3)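 HEK293 cells premixed with CellTox Green dye were seeded at 600 cells/well and left 5 h at 37 C/5% CO2 before pin transfer of 23 nL compound in DMSO. Fluorescence from dye bound to dead-cell DNA was read during 40 h treatment.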

[7] = A CellTox Green Cytotoxicity Assay to monitor cytotoxicity in HepG2 cells - 0 hour (AID 1224882); note: nearly all actives have a fitted effect of over 35% in size
Outline: as §1

[8] = A CellTox Green Cytotoxicity Assay to monitor cytotoxicity in HEK293 cells - 8 hour (AID 1224884); note: nearly all actives have a fitted effect of over 35% in size; note: potency is the fitted concentration of half-maximal effect
Outline: as §3

[9] = qHTS RealTime-Glo MT Cell Viability Assay in HepG2 cells - 16 hour (AID 1224885); note: nearly all actives have a fitted effect of over 50% in size; note: potency is the fitted concentration of half-maximal effect
Outline: as §2

[10] = A CellTox Green Cytotoxicity Assay to monitor cytotoxicity in HepG2 cells - 32 hour (AID 1224883); note: nearly all actives have a fitted effect of over 50% in size; note: potency is the fitted concentration of half-maximal effect
Outline: as §1
% is set by controls: 0 for no effect and ±100 for the full control effect.

Nc1ccc2c(S(=O)(=O)O)cccc2c1S(=O)(=O)O
inactive: Potency [1] | Potency [2] | Potency [3] | Potency [4] | Potency [5] | Potency [6] | Potency [7] | Potency [8] | Potency [9]

CCCCNc1ccc(NCCCC)c2c1C(=O)c1ccccc1C2=O
inactive: cytotoxicity increase [1] -0.637% [at 15.8 µM] | activity change, negative = cytotoxic [2] -3.72% [at 15.8 µM] | cytotoxicity [3] -4.17% [at 15.8 µM] | cytotoxicity increase [4] -3.23% [at 15.8 µM] | activity change, negative = cytotoxicity [5] -4.14% [at 15.8 µM] | cytotoxicity increase [6] -0.0716% [at 15.8 µM] | cytotoxicity [7] 3.56% [at 15.8 µM] | cytotoxicity increase [8] 1.22% [at 15.8 µM]

CCCCCCCCCC[N+](C)(CCCCCCCCCC)CCC[Si](OC)(OC)OC
inactive: Potency [7]
active: Potency [1] 43.6 µM | Potency [2] 49 µM | Potency [3] 21.9 µM | Potency [4] 19.5 µM | Potency [6] 24.5 µM

S=C1NC=NC2N=CNC12 (configuration not stated)
inactive: Potency [1] | Potency [2] | Potency [3] | Potency [4] | Potency [5] | Potency [6] | Potency [7] | Potency [8] | Potency [9]

CC(=O)Nc1ccc(N=Nc2cc(C)ccc2O)cc1
inactive: Potency [1] | Potency [2] | Potency [3] | Potency [4] | Potency [5] | Potency [6] | Potency [10] | Potency [8]

Oc1ccc(Cl)cc1C1CCCC1
active: Potency [1] 54.9 µM | Potency [3] 54.9 µM | Potency [4] 54.9 µM | Potency [6] 49 µM | Potency [10] 54.9 µM
inactive: Potency [2] | Potency [5] | Potency [7] | Potency [9]

CCCCCCCCCCCCS(=O)(=O)Cl
inactive: cytotoxicity increase [1] -10.9% [at 15.8 µM] | activity change, negative = cytotoxic [2] 9.6% [at 15.8 µM] | cytotoxicity [3] -12.5% [at 15.8 µM] | cytotoxicity increase [4] -19.9% [at 15.8 µM] | activity change, negative = cytotoxicity [5] -1.06% [at 15.8 µM] | cytotoxicity increase [6] -1.06% [at 15.8 µM] | cytotoxicity [7] -7.13% [at 15.8 µM] | cytotoxicity increase [8] -0.511% [at 15.8 µM] | activity change, negative = cytotoxic [9] 1.02% [at 15.8 µM]

CCCCCc1ccc(O)cc1
active: Potency [1] 49 µM | Potency [3] 49 µM | Potency [4] 43.6 µM | Potency [6] 34.7 µM | Potency [10] 49 µM
inactive: Potency [2] | Potency [5] | Potency [7] | Potency [9]

CCc1c(C)cc(N)c(CC)c1N
inactive: Potency [1] | Potency [2] | Potency [3] | Potency [4] | Potency [5] | Potency [6] | Potency [7] | Potency [8] | Potency [9]

C1CCSC1
inactive: Potency [1] | Potency [2] | Potency [3] | Potency [4] | Potency [5] | Potency [6] | Potency [7] | Potency [8] | Potency [9]

Nc1ccc(F)c([N+](=O)[O-])c1
inactive: Potency [1] | Potency [3] | Potency [4] | Potency [5] | Potency [6] | Potency [7] | Potency [10] | Potency [8] | Potency [9]

Oc1ccc(C2(c3ccc(O)c(C4CCCCC4)c3)CCCCC2)cc1C1CCCCC1
inactive: Potency [6] | Potency [7] | Potency [8]
active: Potency [1] 34.7 µM | Potency [3] 34.7 µM | Potency [4] 24.5 µM | Potency [5] 49 µM | Potency [10] 34.7 µM | Potency [9] 38.9 µM

NC(=O)c1ccccc1Cl
inactive: Potency [1] | Potency [3] | Potency [4] | Potency [5] | Potency [6] | Potency [8] | Potency [9]

C=CC(=O)OCC(Br)CBr (configuration not stated)
inactive: Potency [1] | Potency [2] | Potency [3] | Potency [4] | Potency [6] | Potency [7] | Potency [10] | Potency [8] | Potency [9]

CN1CCN(CCCN2c3ccccc3Sc3ccc(Cl)cc32)CC1
inactive: Potency [7] | Potency [8]
active: Potency [1] 23.9 µM | Potency [2] 23.9 µM | Potency [3] 23.9 µM | Potency [4] 23.9 µM

Clc1cccc(Cl)n1
inactive: Potency [1] | Potency [3] | Potency [4] | Potency [5] | Potency [6] | Potency [7] | Potency [10] | Potency [8] | Potency [9]

Oc1ccc2c(c1)CCC2
inactive: Potency [1] | Potency [3] | Potency [4] | Potency [5] | Potency [6] | Potency [7] | Potency [10] | Potency [8] | Potency [9]

CN[C@H]1CC[C@@H](c2ccc(Cl)c(Cl)c2)c2ccc(S(N)(=O)=O)cc21
inactive: Potency [7]
active: Potency [1] 43.6 µM | Potency [2] 19.5 µM | Potency [3] 13.8 µM | Potency [4] 13.8 µM | Potency [6] 24.5 µM | Potency [10] 13.8 µM | Potency [8] 54.9 µM | Potency [9] 43.6 µM

O[Si](c1ccccc1)(c1ccccc1)c1ccccc1
inactive: Potency [1] | Potency [3] | Potency [4] | Potency [5] | Potency [6] | Potency [10] | Potency [8]

O=C(N[C@H](CO)[C@H](O)c1ccc([N+](=O)[O-])cc1)C(Cl)Cl
inactive: Potency [1] | Potency [2] | Potency [3] | Potency [4] | Potency [6] | Potency [7] | Potency [10] | Potency [8] | Potency [9]

CC/C=C(\C)C=O
inactive: Potency [1] | Potency [3] | Potency [4] | Potency [5] | Potency [6] | Potency [7] | Potency [8] | Potency [9]

N#Cc1ccc(C/C(=N/NC(=O)Nc2ccc(OC(F)(F)F)cc2)c2cccc(C(F)(F)F)c2)cc1
inactive: Potency [1] | Potency [3] | Potency [4] | Potency [5] | Potency [6] | Potency [7] | Potency [10] | Potency [8]

C=Cc1ccncc1
inactive: Potency [1] | Potency [3] | Potency [4] | Potency [5] | Potency [6] | Potency [7] | Potency [10] | Potency [8] | Potency [9]

C=COCCCC
inactive: Potency [1] | Potency [2] | Potency [3] | Potency [4] | Potency [7] | Potency [10] | Potency [8]

c1ccc(C[P+](c2ccccc2)(c2ccccc2)c2ccccc2)cc1
inactive: Potency [1] | Potency [2] | Potency [5] | Potency [7] | Potency [8] | Potency [9]
active: Potency [4] 19.5 µM
